Drawing on PubChem BioAssay AID651776 (Vanderbilt Specialized Chemistry Center, 2012), this text covers fold shift for 1 compound.

The assay concerns the target Muscarinic acetylcholine receptor M5 (Homo sapiens) (UniProt P08912). The assay can be described thus: M5 positive allosteric modulator fold shift, mechanism study, cell-based, calcium fluorescence (AID 651776). As to conditions: M5-expressing cells, agonist fold-shift, agonist curve fold shift, stronger effect = higher value.

The structures appear in SMILES notation.

Sequence of Muscarinic acetylcholine receptor M5 (Homo sapiens) (P08912 whole entry, looked up): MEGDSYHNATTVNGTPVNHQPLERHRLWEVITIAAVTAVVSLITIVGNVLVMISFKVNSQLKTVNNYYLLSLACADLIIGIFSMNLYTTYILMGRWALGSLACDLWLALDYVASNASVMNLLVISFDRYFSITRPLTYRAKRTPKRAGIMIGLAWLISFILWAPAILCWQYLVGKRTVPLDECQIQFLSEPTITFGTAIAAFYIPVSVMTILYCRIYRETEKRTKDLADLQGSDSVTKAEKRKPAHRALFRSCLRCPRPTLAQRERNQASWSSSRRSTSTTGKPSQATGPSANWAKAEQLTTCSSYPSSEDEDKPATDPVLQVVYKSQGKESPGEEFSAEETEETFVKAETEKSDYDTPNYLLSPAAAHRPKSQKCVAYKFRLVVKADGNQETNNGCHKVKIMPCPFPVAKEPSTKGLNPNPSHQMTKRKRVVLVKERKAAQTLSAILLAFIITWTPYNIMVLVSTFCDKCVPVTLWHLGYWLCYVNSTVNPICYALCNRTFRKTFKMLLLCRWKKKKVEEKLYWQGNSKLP

For `O=C1C(=O)N(CCOc2ccccc2)c2ccc(OC(F)(F)F)cc21`, the fold shift turned out to be 19.2.
